Data taken from PubChem BioAssay (Tox21).
Results filed as inconclusive are left out. Entries that show only a call come without a potency. Where a structure was tested more than once in an assay, its records may differ in their call. Active and inactive are the calls of the source. Unless noted, calls follow the shape of the dose curve; as a rule, active = well fitted cell-killing curve with a large enough effect in the repeat runs; inconclusive = weak or mixed curves, or effect the other way; inactive = flat fitted curve, though single readings scatter.

Target: Estrogen receptor beta (Homo sapiens) (UniProt Q92731)
Test: qHTS assay to identify small molecule antagonists of the estrogen receptor beta (ER-beta) signaling pathway (AID 1259378; active = well fitted inhibition curve with a large enough effect in the signal ratio in the repeat runs, not every such curve was filed as active; the % refers to the signal ratio; also: potency is read from the fitted curve at half-maximal effect)
Details: ER-beta-UAS-bla HEK293T, beta-lactamase FRET ratio, 16 h; series mostly up to 92.4 µM
How it was run: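 ER-beta-UAS-bla HEK293T (GripTite) cells in 2% charcoal-stripped FBS medium were preincubated 6 hr at 37C, dosed with compound, then stimulated with 1 nM E2 (final) for 16 hr; beta-lactamase reporter read by B/G FRET fluorescence after 2 hr substrate loading.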

Estrogen receptor beta (Homo sapiens), sequence (Q92731 whole entry, looked up): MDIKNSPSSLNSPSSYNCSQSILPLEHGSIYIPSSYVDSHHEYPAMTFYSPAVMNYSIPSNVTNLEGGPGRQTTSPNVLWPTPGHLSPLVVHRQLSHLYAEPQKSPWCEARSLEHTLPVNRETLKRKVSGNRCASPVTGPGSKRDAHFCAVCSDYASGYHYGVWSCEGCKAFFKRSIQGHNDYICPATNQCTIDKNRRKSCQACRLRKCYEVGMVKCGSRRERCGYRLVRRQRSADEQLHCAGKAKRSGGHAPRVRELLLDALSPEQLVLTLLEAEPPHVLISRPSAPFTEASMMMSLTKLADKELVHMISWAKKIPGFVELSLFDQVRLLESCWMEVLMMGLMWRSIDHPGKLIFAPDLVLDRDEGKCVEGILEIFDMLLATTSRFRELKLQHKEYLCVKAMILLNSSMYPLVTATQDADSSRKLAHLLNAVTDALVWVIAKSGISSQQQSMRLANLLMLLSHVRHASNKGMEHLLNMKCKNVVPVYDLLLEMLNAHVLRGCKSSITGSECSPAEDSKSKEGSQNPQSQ

| SMILES | Potency |
| --- | --- |
| Cc1noc(NS(=O)(=O)c2ccc(N)cc2)c1C | inactive |
| CC(C)(Oc1ccc(C2CC2(Cl)Cl)cc1)C(=O)O (stereo not drawn) | inactive |
| OC(Cn1cncn1)(Cn1cncn1)c1ccc(F)cc1F | inactive |
| CCCCC1C(=O)N(c2ccccc2)N(c2ccccc2)C1=O | inactive |
| O=c1cc[nH]c(=S)[nH]1 | inactive |
| CC(C)[C@@H]1CC[C@@H](C)C[C@H]1O | inactive |
| Cc1cc(=O)n(-c2ccccc2)n1C | inactive |
| NC(=O)c1ccccc1O | inactive |
| NNC(=O)c1ccncc1 | inactive |
| CCCNC(=O)NS(=O)(=O)c1ccc(Cl)cc1 | inactive |
| NC(N)=O | inactive |
| CCCC(O)C(CC)CO (stereo not drawn) | inactive |
| Nc1ccc(C(=O)O)cc1 | inactive |
| CCCN(CCC)S(=O)(=O)c1ccc(C(=O)O)cc1 | inactive |
| NC(N)=NC(=O)c1nc(Cl)c(N)nc1N | inactive |
| Cc1ccc(O)cc1 | inactive |
| NC(=O)c1cnccn1 | inactive |
| C1N2CN3CN1CN(C2)C3 | inactive |
| C[C@]12C=CC(=O)C=C1CC[C@@H]1[C@@H]2[C@@H](O)C[C@@]2(C)[C@H]1CC[C@]2(O)C(=O)CO | inactive |
| Nc1ccn([C@H]2CC[C@@H](CO)O2)c(=O)n1 | inactive |
| CC1(C)[C@@H]2CC[C@@]1(C)C(=O)C2 | inactive |
| Nc1ccc(O)c(C(=O)O)c1 | inactive |
| COc1ccc2[nH]cc(CCNC(C)=O)c2c1 | inactive |
| Cc1ccc(S(=O)(=O)NC(=O)NN2CCCCCC2)cc1 | inactive |
| Cc1ccc(C)c(OCCCC(C)(C)C(=O)O)c1 | inactive |
| CC(=O)Nc1nnc(S(N)(=O)=O)s1 | inactive |
| CC(=O)NS(=O)(=O)c1ccc(N)cc1 | inactive |
| Cn1cc[nH]c1=S | 43.2 µM (active) and inactive |
| O=c1ccc2ccccc2o1 | inactive |

Tested on: not listed separately
Test: qHTS assay to identify small molecule agonists of the androgen receptor (AR) signaling pathway in the presence of an antagonist - cell viability counter screen (AID 1259379);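 also: MDA-kb2 human breast cancer cells carrying an MMTV luciferase reporter; nearly all actives have a fitted effect of over 25% in size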
Details: MDA-kb2 viability, CellTiter-Fluor, 16 h; series mostly up to 92.4 µM
How it was run: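 MDA-kb2 cells (MMTV-luciferase, AR/GR), 3,000/well, 5 h attachment, then 3.0 µM nilutamide (final) and compounds at 15 concentrations. Viability by CellTiter-Fluor fluorescence after 16 h at 37 °C, 0% CO2, in the reporter wells.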

| SMILES | Potency |
| --- | --- |
| Cc1noc(NS(=O)(=O)c2ccc(N)cc2)c1C | inactive |
| CCCC(CCC)C(=O)O | inactive |
| OC(Cn1cncn1)(Cn1cncn1)c1ccc(F)cc1F | inactive |
| NC(=O)c1ccccc1O | inactive |
| NNC(=O)c1ccncc1 | inactive |
| NS(=O)(=O)c1cc(C(=O)O)c(NCc2ccco2)cc1Cl | inactive |
| Nc1ccc(C(=O)O)cc1 | inactive |
| O=C(O)CCCCC(=O)O | inactive |
| CCCN(CCC)S(=O)(=O)c1ccc(C(=O)O)cc1 | inactive |
| NC(N)=NC(=O)c1nc(Cl)c(N)nc1N | inactive |
| NC(=O)c1cnccn1 | inactive |
| C1N2CN3CN1CN(C2)C3 | inactive |
| Nc1ccn([C@H]2CC[C@@H](CO)O2)c(=O)n1 | inactive |
| CC1(C)[C@@H]2CC[C@@]1(C)C(=O)C2 | inactive |
| Cc1ccc(C)c(OCCCC(C)(C)C(=O)O)c1 | inactive |
| Nc1ccc(S(=O)(=O)c2ccc(N)cc2)cc1 | inactive |
| Oc1ccc(/C=C/c2cc(O)cc(O)c2)cc1 | inactive |
| CC(=O)NS(=O)(=O)c1ccc(N)cc1 | inactive |
| Cn1cc[nH]c1=S | inactive |
